This note sets out measurements from ChEMBL document CHEMBL1961873, “Compounds: GSK PKIS; Assays: Nanosyn kinase panel” (2012).

The target of assay [1] is Protein kinase C gamma type (Homo sapiens) (UniProt P05129). The settings on record: at 1 µM.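 Further: each value is an averaged percent inhibition of the enzyme.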
Assay [2] has as its target T1, Protein kinase C iota type (Homo sapiens) (UniProt P41743).
T1 sequence (whole entry): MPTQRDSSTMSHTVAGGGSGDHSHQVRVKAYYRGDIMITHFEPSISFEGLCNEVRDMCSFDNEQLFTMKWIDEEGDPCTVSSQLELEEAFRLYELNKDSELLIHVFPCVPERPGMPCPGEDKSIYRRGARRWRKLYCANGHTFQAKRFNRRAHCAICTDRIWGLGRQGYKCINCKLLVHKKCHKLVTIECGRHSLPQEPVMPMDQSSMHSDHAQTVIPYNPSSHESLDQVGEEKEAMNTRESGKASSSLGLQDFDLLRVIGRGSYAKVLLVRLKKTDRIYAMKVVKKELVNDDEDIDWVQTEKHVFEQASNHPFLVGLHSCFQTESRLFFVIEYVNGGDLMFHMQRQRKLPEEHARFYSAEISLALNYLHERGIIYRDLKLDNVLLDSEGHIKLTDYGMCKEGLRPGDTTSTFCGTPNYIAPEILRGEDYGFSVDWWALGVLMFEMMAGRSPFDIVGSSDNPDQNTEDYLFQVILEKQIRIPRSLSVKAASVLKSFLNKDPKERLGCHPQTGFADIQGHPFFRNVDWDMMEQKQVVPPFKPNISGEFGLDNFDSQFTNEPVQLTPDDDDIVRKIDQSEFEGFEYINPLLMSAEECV
As to conditions: at 0.1 µM.

The target of assay [3] is T1, Protein kinase C iota type (Homo sapiens). As to conditions: at 1 µM.
In assay [4] the target is Protein kinase C theta type (Homo sapiens) (UniProt Q04759). The settings on record: at 0.1 µM.
Protein kinase C theta type (Homo sapiens), sequence (Q04759 whole entry, looked up): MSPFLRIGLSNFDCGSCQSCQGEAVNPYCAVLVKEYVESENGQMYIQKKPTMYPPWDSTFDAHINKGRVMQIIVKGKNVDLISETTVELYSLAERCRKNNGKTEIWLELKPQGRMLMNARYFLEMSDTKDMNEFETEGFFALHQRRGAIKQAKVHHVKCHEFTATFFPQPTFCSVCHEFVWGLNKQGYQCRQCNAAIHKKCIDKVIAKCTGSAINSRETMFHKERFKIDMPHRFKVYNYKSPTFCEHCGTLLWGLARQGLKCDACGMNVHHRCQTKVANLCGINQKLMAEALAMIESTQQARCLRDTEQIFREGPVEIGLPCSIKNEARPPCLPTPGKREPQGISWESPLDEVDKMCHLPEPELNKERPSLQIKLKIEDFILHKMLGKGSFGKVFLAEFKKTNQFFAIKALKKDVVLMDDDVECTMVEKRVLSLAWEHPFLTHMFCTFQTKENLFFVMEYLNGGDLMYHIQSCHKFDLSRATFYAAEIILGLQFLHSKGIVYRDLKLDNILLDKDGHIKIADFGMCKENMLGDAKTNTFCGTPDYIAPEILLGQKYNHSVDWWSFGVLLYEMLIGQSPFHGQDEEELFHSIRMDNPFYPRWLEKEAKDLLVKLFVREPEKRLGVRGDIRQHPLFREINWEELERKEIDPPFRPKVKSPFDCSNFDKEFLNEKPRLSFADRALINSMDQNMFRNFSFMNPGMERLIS
The target is the same in assay [5]. The settings on record: at 1 µM.
Assay [6] addresses Protein kinase C beta type (Homo sapiens) (UniProt P05771). The settings on record: at 0.1 µM.
The target is the same in assay [7]. As to conditions: at 1 µM.
The target in assay [8] is T2, Serine/threonine-protein kinase D1 (Homo sapiens) (UniProt Q15139).
T2 sequence (whole entry): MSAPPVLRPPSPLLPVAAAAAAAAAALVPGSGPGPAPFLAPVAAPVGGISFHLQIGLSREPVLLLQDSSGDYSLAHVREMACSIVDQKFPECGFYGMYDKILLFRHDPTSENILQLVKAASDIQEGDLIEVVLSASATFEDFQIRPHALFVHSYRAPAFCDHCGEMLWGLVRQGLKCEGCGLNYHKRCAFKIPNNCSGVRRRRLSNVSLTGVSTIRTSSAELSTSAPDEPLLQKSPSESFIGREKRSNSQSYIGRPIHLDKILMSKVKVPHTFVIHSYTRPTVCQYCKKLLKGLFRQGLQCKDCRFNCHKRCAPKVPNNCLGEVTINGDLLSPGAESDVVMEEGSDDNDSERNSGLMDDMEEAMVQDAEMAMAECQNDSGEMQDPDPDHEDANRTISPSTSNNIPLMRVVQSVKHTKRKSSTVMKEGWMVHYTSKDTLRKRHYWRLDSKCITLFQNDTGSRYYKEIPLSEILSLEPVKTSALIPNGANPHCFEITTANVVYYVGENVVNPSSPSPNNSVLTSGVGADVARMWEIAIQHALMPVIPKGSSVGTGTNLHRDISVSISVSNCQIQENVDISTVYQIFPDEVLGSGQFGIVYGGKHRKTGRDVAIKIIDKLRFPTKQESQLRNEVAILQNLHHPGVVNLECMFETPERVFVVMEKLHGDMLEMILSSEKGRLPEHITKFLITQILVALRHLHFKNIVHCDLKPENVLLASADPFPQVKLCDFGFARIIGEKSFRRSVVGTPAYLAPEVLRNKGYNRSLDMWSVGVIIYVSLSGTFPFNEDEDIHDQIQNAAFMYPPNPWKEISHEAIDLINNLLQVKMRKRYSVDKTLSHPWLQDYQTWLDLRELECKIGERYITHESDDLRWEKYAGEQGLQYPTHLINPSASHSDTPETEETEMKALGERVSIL
The settings on record: at 0.1 µM.

Assay [9] addresses T2, Serine/threonine-protein kinase D1 (Homo sapiens). The settings on record: at 1 µM.
The target in assay [10] is T3, Serine/threonine-protein kinase D2 (Homo sapiens) (UniProt Q9BZL6).
T3 sequence (whole entry): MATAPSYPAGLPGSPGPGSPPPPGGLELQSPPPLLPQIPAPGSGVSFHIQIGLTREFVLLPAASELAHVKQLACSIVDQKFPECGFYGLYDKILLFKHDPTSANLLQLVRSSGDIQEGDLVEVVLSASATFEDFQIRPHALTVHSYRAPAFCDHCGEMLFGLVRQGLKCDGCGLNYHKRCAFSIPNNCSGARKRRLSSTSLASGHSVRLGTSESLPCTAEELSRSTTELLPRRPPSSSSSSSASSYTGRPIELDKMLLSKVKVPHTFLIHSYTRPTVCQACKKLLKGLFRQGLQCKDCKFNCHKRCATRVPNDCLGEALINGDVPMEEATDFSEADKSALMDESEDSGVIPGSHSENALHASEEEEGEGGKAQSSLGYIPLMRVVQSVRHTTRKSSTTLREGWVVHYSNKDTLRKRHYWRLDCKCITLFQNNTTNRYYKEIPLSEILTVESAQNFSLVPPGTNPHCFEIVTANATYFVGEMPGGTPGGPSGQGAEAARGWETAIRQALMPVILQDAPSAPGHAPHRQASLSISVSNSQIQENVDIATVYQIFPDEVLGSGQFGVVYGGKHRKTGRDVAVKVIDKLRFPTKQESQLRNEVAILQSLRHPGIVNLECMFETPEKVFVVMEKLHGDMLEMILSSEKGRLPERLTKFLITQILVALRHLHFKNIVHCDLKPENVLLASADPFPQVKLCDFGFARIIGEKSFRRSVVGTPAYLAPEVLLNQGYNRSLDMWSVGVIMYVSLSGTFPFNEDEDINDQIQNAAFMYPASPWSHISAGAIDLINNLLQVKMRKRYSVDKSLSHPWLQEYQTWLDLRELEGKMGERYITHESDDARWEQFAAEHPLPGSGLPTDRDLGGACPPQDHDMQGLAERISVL
The settings on record: at 0.1 µM.

In assay [11] the target is T3, Serine/threonine-protein kinase D2 (Homo sapiens). The settings on record: at 1 µM.
Assay [12] has as its target T4, Serine/threonine-protein kinase D3 (Homo sapiens) (UniProt O94806).
T4 sequence (whole entry): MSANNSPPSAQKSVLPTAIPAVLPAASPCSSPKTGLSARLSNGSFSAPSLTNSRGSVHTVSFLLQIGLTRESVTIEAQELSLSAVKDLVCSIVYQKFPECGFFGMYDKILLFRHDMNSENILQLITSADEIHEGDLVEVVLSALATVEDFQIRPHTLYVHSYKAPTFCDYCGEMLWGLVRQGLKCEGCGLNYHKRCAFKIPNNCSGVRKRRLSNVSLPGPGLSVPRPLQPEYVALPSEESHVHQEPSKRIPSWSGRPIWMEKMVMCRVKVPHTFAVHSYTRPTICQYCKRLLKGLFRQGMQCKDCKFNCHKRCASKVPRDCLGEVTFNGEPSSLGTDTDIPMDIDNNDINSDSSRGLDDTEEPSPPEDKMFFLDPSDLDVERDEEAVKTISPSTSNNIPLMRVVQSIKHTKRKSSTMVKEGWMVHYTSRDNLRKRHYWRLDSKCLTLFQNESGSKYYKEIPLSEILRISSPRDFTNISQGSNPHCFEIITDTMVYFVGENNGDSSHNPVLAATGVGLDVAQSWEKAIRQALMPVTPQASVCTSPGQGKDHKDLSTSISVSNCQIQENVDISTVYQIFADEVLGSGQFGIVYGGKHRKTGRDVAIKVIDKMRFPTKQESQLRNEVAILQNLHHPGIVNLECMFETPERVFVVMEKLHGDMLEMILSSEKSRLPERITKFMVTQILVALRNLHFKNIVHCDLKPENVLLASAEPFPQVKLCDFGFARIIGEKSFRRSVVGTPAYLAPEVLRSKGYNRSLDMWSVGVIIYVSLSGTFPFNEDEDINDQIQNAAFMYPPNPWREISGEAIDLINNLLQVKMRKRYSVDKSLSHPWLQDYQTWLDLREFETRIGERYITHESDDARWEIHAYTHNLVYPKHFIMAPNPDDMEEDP
As to conditions: at 0.1 µM.

Assay [13] deals with T4, Serine/threonine-protein kinase D3 (Homo sapiens). As to conditions: at 1 µM.
The target of assay [14] is T5, cGMP-dependent protein kinase 1 (Homo sapiens) (UniProt Q13976).
T5 sequence (whole entry): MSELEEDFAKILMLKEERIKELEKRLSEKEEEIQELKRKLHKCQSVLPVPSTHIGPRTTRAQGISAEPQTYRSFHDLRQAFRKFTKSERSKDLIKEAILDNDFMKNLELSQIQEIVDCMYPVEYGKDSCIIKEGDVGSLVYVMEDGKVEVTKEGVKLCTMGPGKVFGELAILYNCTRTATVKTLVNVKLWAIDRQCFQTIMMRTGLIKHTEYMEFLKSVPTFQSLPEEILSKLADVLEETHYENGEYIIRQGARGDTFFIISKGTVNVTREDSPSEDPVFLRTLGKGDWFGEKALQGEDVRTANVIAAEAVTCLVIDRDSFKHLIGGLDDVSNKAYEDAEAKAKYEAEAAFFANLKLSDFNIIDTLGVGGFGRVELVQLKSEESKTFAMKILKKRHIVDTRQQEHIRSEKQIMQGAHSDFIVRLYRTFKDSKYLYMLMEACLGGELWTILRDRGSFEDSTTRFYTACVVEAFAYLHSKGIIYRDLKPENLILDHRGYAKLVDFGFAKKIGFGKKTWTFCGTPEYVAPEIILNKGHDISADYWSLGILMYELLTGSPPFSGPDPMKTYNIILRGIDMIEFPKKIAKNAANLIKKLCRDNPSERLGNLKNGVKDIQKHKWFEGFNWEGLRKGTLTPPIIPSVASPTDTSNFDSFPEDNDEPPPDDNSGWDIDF
The settings on record: at 0.1 µM.

The target in assay [15] is T5, cGMP-dependent protein kinase 1 (Homo sapiens). The settings on record: at 1 µM.
Assay [16] addresses T6, cGMP-dependent protein kinase 2 (Homo sapiens) (UniProt Q13237).
T6 sequence (whole entry): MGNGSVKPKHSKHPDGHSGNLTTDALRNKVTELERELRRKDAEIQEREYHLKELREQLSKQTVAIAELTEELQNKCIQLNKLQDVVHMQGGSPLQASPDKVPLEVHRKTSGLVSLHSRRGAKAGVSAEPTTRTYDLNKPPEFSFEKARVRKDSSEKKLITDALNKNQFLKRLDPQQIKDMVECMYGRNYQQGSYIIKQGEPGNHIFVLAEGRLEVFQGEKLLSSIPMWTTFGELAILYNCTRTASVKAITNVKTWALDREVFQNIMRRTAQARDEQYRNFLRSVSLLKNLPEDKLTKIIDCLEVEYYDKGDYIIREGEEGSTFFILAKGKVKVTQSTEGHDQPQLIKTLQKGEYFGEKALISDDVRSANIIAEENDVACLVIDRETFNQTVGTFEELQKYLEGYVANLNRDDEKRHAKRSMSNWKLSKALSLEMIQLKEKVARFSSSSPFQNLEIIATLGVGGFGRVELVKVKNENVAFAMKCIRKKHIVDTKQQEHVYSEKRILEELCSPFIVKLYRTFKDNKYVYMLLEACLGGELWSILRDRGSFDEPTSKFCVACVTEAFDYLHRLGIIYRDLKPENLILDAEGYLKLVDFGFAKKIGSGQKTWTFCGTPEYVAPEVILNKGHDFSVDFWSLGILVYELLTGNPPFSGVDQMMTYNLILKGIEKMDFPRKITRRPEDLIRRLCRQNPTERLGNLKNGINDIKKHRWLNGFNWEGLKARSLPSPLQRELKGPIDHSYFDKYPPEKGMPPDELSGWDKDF
As to conditions: at 0.1 µM.

In assay [17] the target is T6, cGMP-dependent protein kinase 2 (Homo sapiens). The settings on record: at 1 µM.
For assay [18], the target named is T7, cAMP-dependent protein kinase catalytic subunit PRKX (Homo sapiens) (UniProt P51817).
T7 sequence (whole entry): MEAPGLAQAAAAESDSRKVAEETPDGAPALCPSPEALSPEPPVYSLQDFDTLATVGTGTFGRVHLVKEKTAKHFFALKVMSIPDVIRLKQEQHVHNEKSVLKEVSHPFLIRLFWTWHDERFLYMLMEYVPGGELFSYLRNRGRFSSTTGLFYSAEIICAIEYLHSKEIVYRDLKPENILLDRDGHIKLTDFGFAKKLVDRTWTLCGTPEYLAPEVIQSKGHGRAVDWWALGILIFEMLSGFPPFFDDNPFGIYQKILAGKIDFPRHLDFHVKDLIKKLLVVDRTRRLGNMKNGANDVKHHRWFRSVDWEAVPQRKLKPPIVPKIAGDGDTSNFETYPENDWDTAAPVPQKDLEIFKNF
The settings on record: at 0.1 µM.

In assay [19] the target is T7, cAMP-dependent protein kinase catalytic subunit PRKX (Homo sapiens). The settings on record: at 1 µM.
The target in assay [20] is Rho-associated protein kinase 1 (Homo sapiens) (UniProt Q13464). As to conditions: at 0.1 µM.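 Further: values are mean percent inhibition of ROCK1.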
Rho-associated protein kinase 1 (Homo sapiens), sequence (Q13464 2-1354 limits assumed): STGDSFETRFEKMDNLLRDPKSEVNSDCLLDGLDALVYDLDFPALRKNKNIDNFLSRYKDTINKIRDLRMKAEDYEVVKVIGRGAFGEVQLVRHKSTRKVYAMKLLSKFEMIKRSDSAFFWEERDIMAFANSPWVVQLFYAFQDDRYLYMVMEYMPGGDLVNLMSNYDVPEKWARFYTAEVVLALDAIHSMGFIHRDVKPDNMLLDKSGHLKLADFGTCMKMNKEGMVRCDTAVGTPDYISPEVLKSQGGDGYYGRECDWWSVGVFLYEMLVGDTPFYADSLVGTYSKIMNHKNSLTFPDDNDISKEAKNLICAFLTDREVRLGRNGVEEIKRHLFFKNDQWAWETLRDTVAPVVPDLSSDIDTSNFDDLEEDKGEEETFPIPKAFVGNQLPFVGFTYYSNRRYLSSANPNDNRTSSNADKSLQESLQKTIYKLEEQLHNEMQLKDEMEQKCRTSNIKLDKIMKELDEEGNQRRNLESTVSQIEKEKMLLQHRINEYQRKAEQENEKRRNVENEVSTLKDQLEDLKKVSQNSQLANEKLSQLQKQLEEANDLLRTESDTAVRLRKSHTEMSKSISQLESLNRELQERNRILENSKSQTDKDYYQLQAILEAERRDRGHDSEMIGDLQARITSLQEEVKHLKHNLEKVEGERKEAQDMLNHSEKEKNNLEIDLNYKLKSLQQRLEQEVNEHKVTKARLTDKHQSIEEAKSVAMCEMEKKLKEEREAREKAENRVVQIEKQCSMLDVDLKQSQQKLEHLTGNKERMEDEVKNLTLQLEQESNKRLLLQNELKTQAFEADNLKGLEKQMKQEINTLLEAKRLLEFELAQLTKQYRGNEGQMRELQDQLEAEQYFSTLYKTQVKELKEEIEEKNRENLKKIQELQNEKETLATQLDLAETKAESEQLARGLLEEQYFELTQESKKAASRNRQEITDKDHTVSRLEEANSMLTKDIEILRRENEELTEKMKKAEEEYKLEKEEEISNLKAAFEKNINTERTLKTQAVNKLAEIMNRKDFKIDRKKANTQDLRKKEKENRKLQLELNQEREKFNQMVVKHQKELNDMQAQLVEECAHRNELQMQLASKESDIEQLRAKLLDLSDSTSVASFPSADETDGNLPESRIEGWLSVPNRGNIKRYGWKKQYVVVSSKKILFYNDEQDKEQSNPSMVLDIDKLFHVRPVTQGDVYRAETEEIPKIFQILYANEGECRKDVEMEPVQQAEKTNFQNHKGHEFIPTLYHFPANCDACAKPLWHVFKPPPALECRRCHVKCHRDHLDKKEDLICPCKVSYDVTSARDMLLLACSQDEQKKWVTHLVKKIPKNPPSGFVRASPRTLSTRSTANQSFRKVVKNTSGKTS

Protein kinase C beta type (Homo sapiens), sequence (P05771 2-671 limits assumed): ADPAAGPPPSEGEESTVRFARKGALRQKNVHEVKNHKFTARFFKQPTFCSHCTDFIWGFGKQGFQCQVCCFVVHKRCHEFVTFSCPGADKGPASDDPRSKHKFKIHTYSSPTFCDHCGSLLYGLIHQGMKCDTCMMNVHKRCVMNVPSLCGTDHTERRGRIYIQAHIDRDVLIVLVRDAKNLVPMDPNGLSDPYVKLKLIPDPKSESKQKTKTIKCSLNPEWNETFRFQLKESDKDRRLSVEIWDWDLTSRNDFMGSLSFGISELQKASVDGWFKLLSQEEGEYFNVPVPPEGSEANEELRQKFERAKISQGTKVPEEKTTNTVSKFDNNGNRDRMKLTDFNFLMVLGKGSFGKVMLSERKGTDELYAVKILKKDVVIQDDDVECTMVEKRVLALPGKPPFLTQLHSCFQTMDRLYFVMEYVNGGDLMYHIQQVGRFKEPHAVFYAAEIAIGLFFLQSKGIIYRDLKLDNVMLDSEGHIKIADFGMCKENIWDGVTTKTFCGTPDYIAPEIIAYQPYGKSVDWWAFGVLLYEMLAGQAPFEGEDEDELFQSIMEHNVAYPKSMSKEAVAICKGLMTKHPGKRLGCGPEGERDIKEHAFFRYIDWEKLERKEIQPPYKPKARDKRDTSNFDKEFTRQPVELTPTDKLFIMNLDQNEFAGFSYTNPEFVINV

For `CNC(=O)c1cccc(C#Cc2cncnc2Nc2ccc(OCc3cccc(F)c3)c(Cl)c2)c1`, the inhibition is -1.09% in [1]; 0.26% in assay [2]; -0.26% in assay [3]; 0.09% in assay [4]; 1.85% in assay [5]; -3.35% in [6]. Further, the inhibition in [7] is -0.69%; in assay [8] it was 0.59%; in assay [9], -0.61%; in assay [10], -0.57%; in assay [11] it was 2.02%; in assay [12], 0.11%. The inhibition in assay [13] was 0.04%; in assay [14], -0.44%; in assay [15] it was 3.3%; in assay [16], 0.38%; in [17], 0.97%; in assay [18], -0.25%. In addition, the inhibition was 0.9% in assay [19] and -1.85% in assay [20].

As usually defined, the inhibition is the drop in the measured response relative to a control, in per cent.
